This note sets out measurements from PubChem BioAssay (NCI).

About 83,000 compounds went through this panel and 20% of them were active in at least one assay; those are over-represented in the sample as a whole.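 Values shown are percent growth following 48 h exposure of cells in 96-well plates to a single concentration of compound; below 10 was considered active.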 The source made the active and inactive calls.

One assay relates to SR leukemia. Nature of the assay: NCI-60 one-dose screen, 48 h (100 = growth as untreated, 0 = no growth, -100 = all killed). Particulars: 10 µM.
Take `Cc1ccc(CNC(=O)Cc2ccc3c(c2)CN(C2CCC(=O)NC2=O)C3=O)cc1` (stereo not given): the growth is 38.7% (inactive).
On the same count and under the same terms, under `CC1(c2ccccc2)NC(=O)N(CC(=O)Nc2ccc(C(=O)/C=C/c3ccc(Br)cc3)cc2)C1=O` (stereo not given) stands 15.5% (inactive); under `COc1ccc(-c2cc(C(=O)N=Nc3c(O)[nH]c4ccccc34)c3ccccc3n2)cc1`, 22.8% (inactive); under `Cc1ccn2c(C(=O)c3ccccc3)cc(-c3cc(-c4ccc(N(C)C)cc4)c(C#N)c(N)n3)c2c1`, 75.9% (inactive).
For the compound `COc1ccc(C(=O)/C=C/c2cc(C(F)(F)F)cc(C(F)(F)F)c2)cc1S(N)(=O)=O`, the growth is 5.52% (active).
`O=C(Nc1cccc(C(F)(F)F)c1)c1cncc(C#Cc2cnc3ccc(N4CCOCC4)nn23)c1`: the growth is -1.17% (active).
Same read-out and setting: the result for `O=C(CNc1nc(-c2ccccc2)cs1)Nc1ccc([N+](=O)[O-])cc1` reads 10.8% (inactive); that for `Nc1cc(-c2cccc(C(=O)NCc3ccc4c(c3)OCO4)c2)ccn1`, 76.1% (inactive).
Still for that read-out and setting: the result for `O=c1c2ccccc2nc(COc2ccccc2)n1/N=C/c1ccc(N2CCCC2)cc1` reads 73.9% (inactive); that for `O=C(CNc1nc(-c2ccccc2)cs1)Nc1cccc([N+](=O)[O-])c1`, 2.8% (active).
Same read-out and setting: the result for `Cc1ccc(/C(CSc2nnc(-c3c[nH]c4ccccc34)n2-c2ccccc2)=N/O)cc1` reads 9.79% (active); that for `COC1=C[C@]23CCC(=O)N2CCc2cc4c(cc2[C@@H]3[C@@H]1OC(=O)CCCC(C)C)OCO4`, 18.2% (inactive); that for `Cc1ccc(-c2nc(Nc3ccccc3C(=O)O)c3ccccc3n2)cc1`, 18.6% (inactive).
Turning to `CSc1nc(-c2cccc(C)c2)c2cc(-c3ccccc3)n(C)c2n1`, the growth was 11.7% (inactive).
Still for that read-out and setting: under `CN(C)c1ccc(/C=C/C(=O)c2ccc(NC(=O)CN3C(=O)NC(C)(c4ccccc4)C3=O)cc2)cc1` (stereo not given) stands 42.7% (inactive); under `COc1cc(/C=C/C(=O)c2ccc(NC(=O)CN3C(=O)NC(C)(c4ccccc4)C3=O)cc2)cc(OC)c1OC` (stereo not given), 5.93% (active).
Consider `O=C(Nc1cccc(C(F)(F)F)c1)c1cncc(C#Cc2cnc3cccnn23)c1`, for which the growth was 9.35% (active).
On to `CC1(c2ccccc2)NC(=O)N(CC(=O)Nc2ccc(C(=O)/C=C/c3ccccc3)cc2)C1=O` (stereo not given), for which the growth is 14.4% (inactive).
For `CN1C(=O)N(C)C2SC(N/N=C/c3ccccc3F)=NC21` (stereo not given), the growth is 16.4% (inactive).
`COc1ccccc1C(=O)NNC(=O)CSc1nc2c(c(=O)[nH]1)CCCC2`: the growth was 96.4% (inactive).
With `CCN1CCN(Cc2ccc(C(=O)Nc3cccc(-c4cn(-c5ccc6oc(=O)ccc6c5)nn4)c3)cc2C(F)(F)F)CC1`, the growth was -51.6% (active).
On the same count and under the same terms, the result for `COc1ccc(CN2[C@H](C(=O)NCc3ccc(C(=O)NO)cc3)Cc3c([nH]c4ccccc34)[C@H]2C2CC2)cc1` reads 25.5% (inactive); that for `Cn1c(O)c(N=Nc2nc(-c3cc4ccccc4oc3=O)cs2)c2cc(Br)ccc21`, 71.7% (inactive); that for `[2H]C([2H])([2H])Oc1ccc2ncc(C#Cc3cncc(C(=O)Nc4ccc(CN5CCN(C)CC5)c(C(F)(F)F)c4)c3)n2n1`, -9.99% (active).
Same read-out and setting: the result for `Cc1ccc(/C=C/C(=O)c2ccc(S(=O)(=O)NCCNc3nc(Nc4ccc(F)cc4)nc(N(C)C)n3)cc2)cc1` reads 1.14% (active); that for `CCOc1ccc(Nc2nc3ccccc3nc2Nc2ccc(OCC)cc2)cc1`, 42.2% (inactive).
As for `COc1cnc2c(c1)C(=O)c1c-2n(CCCNC(C)C)c(=O)c2cc(OC)c(OC)cc12`, the growth was 2.52% (active).
Still for that read-out and setting: under `OCCCNc1oc(-c2ccccc2)nc1[P+](c1ccccc1)(c1ccccc1)c1ccccc1` stands 1.71% (active).

Another assay concerns RPMI-8226 leukemia. Described as above. Particulars: 10 µM.
Turning to `COc1cccc2nc(Nc3ccc(F)c(NC(=O)c4ccc(CN5CCN(C)CC5)c(C(F)(F)F)c4)c3)ccc12`, the growth was -43.9% (active).
As to `COC[C@@H](CC(C)C)N=C1N/C(=C\c2ccc3ncsc3c2)C(=O)N1C`, the growth is 3.65% (active).
Regarding `COc1ccsc1/C=N/NC(=O)c1[nH]c2ccc(Br)cc2c1-c1ccccc1`, the growth is -13.6% (active).
As to `CCOC(=O)C1NN(c2ccc(S(N)(=O)=O)cc2)c2nc3nc(-c4cccs4)cc(-c4cccs4)c3c(=O)n21` (stereo not given), the growth is 77.9% (inactive).
As for `C#CCNC(=O)[C@]12CCC(C)(C)C[C@H]1C1=CC[C@@H]3[C@@](C)(CCC#N)[C@H](C(=C)C)CC[C@@]3(C)[C@]1(C)CC2`, the growth was 22.2% (inactive).
On to `Cc1ccc(-c2nc3ccc(C(=O)N=Nc4c(O)[nH]c5ccc([N+](=O)[O-])cc45)cc3[nH]2)cc1`, for which the growth was 104% (inactive).
On to `O=C(O)CCCCCCCCCCN1C(=O)/C(=C/c2cnc(-c3ccc(Cl)cc3)s2)SC1=S`, for which the growth is 74.9% (inactive).
For the compound `O=C(c1ccc(Cl)cc1)C1[C@H](c2ccccc2Br)[C@@H](c2ccccc2)NC12C(=O)Nc1ccc(Br)cc12` (stereo not given in full), the growth was 7% (active).
Take `C=C(C)[C@@H]1CC[C@]2(COP(=O)(OCC)OCC)CC[C@]3(C)[C@H](CC[C@@H]4[C@@](C)(CCCN)[C@H](C(=C)C)CC[C@]43C)[C@@H]12`: the growth is -34.4% (active).
Turning to `O=C(COc1ccc(NC(=O)Nc2ccc(Cl)cc2)cc1)N=Nc1c(O)[nH]c2ccc([N+](=O)[O-])cc12`, the growth was 22.3% (inactive).
Same read-out and setting: the result for `CCN1CCN(c2ccc(NC(=O)Nc3ccc(-c4cc(C(=O)NC(C)C)c5ncccc5n4)cc3)cc2C(F)(F)F)CC1` reads -43.3% (active).
The same measure, in the same setting: the result for `O=C(c1ccc(Cl)cc1)C1[C@H](c2ccc(Br)cc2)[C@@H](c2ccccc2)NC12C(=O)Nc1ccc(Br)cc12` (stereo not given in full) reads -6.16% (active).
